Records with an inconclusive call do not appear. Where a call stands in place of a potency, no number is given. Active and inactive are the calls of the source. The call rests on the fitted dose curve; in most records, active means well fitted inhibition curve with a large enough effect; inconclusive means small, poorly fitted or top-dose-only effect; inactive means no such curve, though single readings can be large or run the other way. Where a SMILES comes first, the peptide text is derived from it.
Tests used:
[1] = test system: Zika virus NS2B-NS3 protease (unlinked complex); assay: Primary screen GU Rhodamine qHTS for Zika virus inhibitors: Unlinked NS2B-NS3 protease assay (AID 1347159); details: Recombinant ZIKV NS2B-NS3 protease, Rhodamine110 substrate fluorescence; series mostly up to 107 µM; further: nearly all actives have a fitted effect of over 60% in size
Outline: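 In dose–response format, inhibition of unlinked protease (25 nM) was measured with 1.5 microM bis-peptide Rhodamine110 substrate. Aprotinin served as the intraplate control.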

[2] = test system: Zika virus NS2B-NS3 protease (linked construct); assay: Primary screen NINDS Rhodamine qHTS for Zika virus inhibitors (AID 1347160); details: purified NS2B-NS3 protease, Rhodamine110 substrate fluorescence; series mostly up to 33.1 µM; further: nearly all actives have a fitted effect of over 55% in size
Outline: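 Each compound, titrated, sat 15 min with 25 nM linked protease before 1.5 microM Rhodamine110 substrate went in. Fluorescence gain over the next 15 min, in pH 8.0 Tris with Tween 20, gave Hill-fitted curves.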

Question: With `CC1(C)CC[C@]2(C(=O)O[C@@H]3O[C@H](CO)[C@@H](O)[C@H](O)[C@H]3O)CC[C@]3(C)C(=CCC4[C@@]5(C)C[C@@H](O)[C@H](O)[C@@](C)(CO)C5[C@H](O)C[C@]43C)C2C1` (some centres not stated) as the molecule, how does the Potency [1] read?
Answer: inactive

Question: And the Potency [2]?
Answer: inactive

Question: `C=C1CCC(OC(C)=O)C2(C)CC3OC(=O)C(C)=C3CC12` (configuration not stated) was tested. Which Potency [1] did it give?
Answer: inactive

Question: And the Potency [2]?
Answer: inactive

Question: For `O=C(NCCN1CCCC1)c1cc(-c2ccc(CN3CCOCC3)cc2)nc2ccc(F)cc12`, which Potency [1] is on record?
Answer: inactive

Question: What about the Potency [2] of the same molecule?
Answer: inactive

Question: What does the source list for `CN1CCN(C(=O)c2cc3cc(Cl)ccc3[nH]2)CC1`?
Answer: Potency [1]: inactive; Potency [2]: inactive

Question: Which Potency [1] does the source give for `Cc1ccccc1-c1cc(N2CCN(C)CC2)ncc1N(C)C(=O)C(C)(C)c1cc(C(F)(F)F)cc(C(F)(F)F)c1` here?
Answer: inactive

Question: And the Potency [2]?
Answer: inactive

Question: Which results are given for `OCC1OC(Oc2cc(O)cc(/C=C/c3ccc(OC4OC(CO)C(O)C(O)C4O)cc3O)c2)C(O)C(O)C1O` (configuration not stated)?
Answer: Potency [1]: inactive; Potency [2]: inactive

Question: Which results are given for `COc1ccc([C@H]2OC[C@H]3[C@@H]2CO[C@@H]3c2ccc(O[C@@H]3O[C@H](CO)C(O)[C@H](O)[C@H]3O)c(OC)c2)cc1OC` (some centres not stated)?
Answer: Potency [1]: inactive; Potency [2]: inactive

Question: What does the source list for `C=C1C[C@]23C[C@@]1(O)CC[C@H]2[C@@]12C=C[C@H](O)[C@@](C)(C(=O)O1)[C@H]2[C@@H]3C(=O)O`?
Answer: Potency [1]: inactive; Potency [2]: inactive

Question: Which Potency [1] does the source give for `CC(=O)O[C@H]1[C@H](O[C@H]2CC[C@]34C[C@]35CC[C@]3(C)[C@@H]([C@@]6(C)CC[C@@H](C(C)(C)O)O6)[C@@H](O)C[C@@]3(C)[C@@H]5C[C@H](O[C@@H]3O[C@H](CO)[C@@H](O)[C@H](O)[C@H]3O)[C@H]4C2(C)C)OC[C@@H](OC(C)=O)[C@@H]1O` here?
Answer: inactive

Question: What about the Potency [2] of the same molecule?
Answer: inactive

Question: What does the source list for `CC(C)N(CCCNC(=O)Nc1ccc(C(C)(C)C)cc1)C[C@H]1O[C@@H](n2ccc3c(N)ncnc32)[C@H](O)[C@@H]1O`?
Answer: Potency [1]: inactive; Potency [2]: inactive

Question: Which Potency [1] does the source give for `CC1C2=CC(=O)OC2(O)CC2C1C(O)CC1C(C)(CO)CCCC21C` (configuration not stated) here?
Answer: inactive

Question: What about the Potency [2] of the same molecule?
Answer: inactive

Question: Which Potency [1] does the source give for `O=C(C[C@@H]1C(C(=O)O)=CO[C@@H](O[C@@H]2O[C@H](CO)[C@@H](O)[C@H](O)[C@H]2O)/C1=C\CO)OCCc1ccc(O)c(O)c1` here?
Answer: inactive

Question: And the Potency [2]?
Answer: inactive

Question: What does the source list for `CC1(C(=O)O)CCCC2(C)C3CCC4CC3(CCC12)CC4(O)CO` (configuration not stated)?
Answer: Potency [1]: inactive; Potency [2]: inactive

Question: `C=C1C(OC(C)=O)C(=O)C2C(C)(C)C(O)CCC2(C)C1CC(OC(C)=O)/C(C)=C/COC(C)=O` (configuration not stated) was tested. Which Potency [1] did it give?
Answer: inactive

Question: And the Potency [2]?
Answer: inactive

Question: Which Potency [1] does the source give for `COc1cc([C@@H](O[C@@H]2O[C@H](CO)[C@@H](O)[C@H](O)[C@H]2O)[C@@H]2CO[C@H](c3ccc(O)c(OC)c3)[C@H]2CO)ccc1O` here?
Answer: inactive

Question: And the Potency [2]?
Answer: inactive

Question: What does the source list for `O=C(NC/C=C/CN1CCN(c2cccc(Cl)c2Cl)CC1)c1ccc(-c2ccccn2)cc1`?
Answer: Potency [1]: inactive; Potency [2]: inactive

Question: `O=C(O)c1cccc(C(=O)CCC2OC(n3cnc4c(=O)[nH]cnc43)C(O)C2O)c1` (configuration not stated) was tested. Which Potency [1] did it give?
Answer: inactive

Question: What about the Potency [2] of the same molecule?
Answer: inactive

Question: For `CCOc1ncc(S(=O)(=O)N2CCN(CC)CC2)cc1-c1nc2c(CC)n(CCOC)nc2c(=O)[nH]1`, which Potency [1] is on record?
Answer: inactive

Question: What about the Potency [2] of the same molecule?
Answer: inactive

Question: `CC(=O)NC(Cc1ccccc1)C(=O)NC(C(=O)O)C(C)C` (stereo not drawn) (Ac-Phe-Val-OH; configuration not given here) was tested. Which Potency [1] did it give?
Answer: inactive

Question: What about the Potency [2] of the same molecule?
Answer: inactive

Question: Which Potency [1] does the source give for `O=C(/C=C/c1ccc(O)cc1)OC[C@H]1O[C@H](O[C@@]2(CO)O[C@@H](CO)[C@H](O)[C@H]2O)[C@H](O)[C@@H](O)[C@@H]1O` here?
Answer: inactive

Question: What about the Potency [2] of the same molecule?
Answer: inactive

Question: For `C=CC(C)(O)CC/C=C(\C)C(=O)O[C@@H]1[C@@H](O)[C@H](OC(C)(C=C)CC/C=C(\C)C(=O)O[C@@H]2O[C@H](CO)[C@@H](O)[C@H](O)[C@H]2O)O[C@H](CO)[C@H]1OC(=O)/C(C)=C/CCC(C)(O)C=C` (some centres not stated), which Potency [1] is on record?
Answer: inactive

Question: And the Potency [2]?
Answer: inactive

Question: `COC(=O)C1=COC(OC2OC(CO)C(O)C(O)C2O)C2C(C)C(OC(C)=O)C(OC(=O)c3ccccc3)C12` (configuration not stated) was tested. Which Potency [1] did it give?
Answer: inactive

Question: And the Potency [2]?
Answer: inactive

Question: With `COC(=O)C1=COC(O[C@@H]2O[C@H](COC(=O)/C=C/c3ccc(O)cc3)[C@@H](O)[C@H](O)[C@H]2O)C2C(CO)=CCC12` (some centres not stated) as the molecule, how does the Potency [1] read?
Answer: inactive

Question: And the Potency [2]?
Answer: inactive

Question: With `COc1cc2nc(=NC(=O)c3cccnc3)n3c(c2cc1OC)NCC3` as the molecule, how does the Potency [1] read?
Answer: inactive

Question: What about the Potency [2] of the same molecule?
Answer: inactive

Question: For `O=C(O)c1ccnc(-c2cc(C(=O)NCCc3ccccc3)ccn2)c1`, which Potency [1] is on record?
Answer: inactive

Question: What about the Potency [2] of the same molecule?
Answer: inactive

Question: Which results are given for `CC1(C)CC[C@]2(C(=O)O)CC[C@]3(C)C(=CCC4[C@@]5(C)C(=O)C[C@H](O)[C@@](C)(CO)C5CC[C@]43C)[C@@H]2C1` (some centres not stated)?
Answer: Potency [1]: inactive; Potency [2]: inactive
